A number with no mark means an inactive call. Inconclusive results are not listed. Entries that show only a call come without a potency. Active and inactive are the calls of the source. Unless noted, calls come from the whole dose curve; as a rule, active = well fitted curve in the direction sought with a large enough effect in the repeat runs; inconclusive = weak or mixed curves; inactive = no such curve, though single readings can be large; an effect the other way counts as inactive or inconclusive.
Tests used:
[1] = qHTS assay to identify small molecule antagonists of the androgen receptor (AR) signaling pathway using the MDA cell line in the presence of 0.5 nM R1881 - cell viability counter screen (AID 1259242); note: nearly all actives have a fitted effect of over 45% in size; note: potency is the fitted concentration of half-maximal effect
Method in brief: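 Human breast carcinoma MDA-kb2 cells, cultured without CO2, receive compounds alongside 0.5 nM (final) R1881 agonist. After 16 hr at 37C, viability is taken as live-cell protease signal.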

[2] = qHTS assay to identify small molecule phospholipidosis (PLD) inducers (AID 1259344; active = well fitted curve in the direction sought with a large enough effect; an effect the other way counts as inactive or inconclusive)
Method in brief: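 Image-based: LipidTOX Red pit count/intensity per well and per cell; HepG2, 24 h compound at 37 C, PFA fixation, Hoechst counterstain.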

[3] = qHTS assay to identify small molecule HDAC inhibitors - cell viability counter screen (AID 1259365); note: nearly all actives have a fitted effect of over 50% in size; note: potency is the fitted concentration of half-maximal effect
Method in brief: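 Cytotoxicity was gauged in wild-type HCT-116 cells after a brief 2hr treatment with DMSO-dissolved compounds at 37C and 5% CO2, using CellTiter-Glo luminescence developed for 30min at room temperature.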

[4] = qHTS assay to identify small molecule agonists of the sonic hedgehog signaling (Shh) pathway - cell viability counter screen (AID 1259366); note: nearly all actives have a fitted effect of over 50% in size; note: potency is the fitted concentration of half-maximal effect
Method in brief: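 Stable Gli1-Luc NIH/3T3 clone, 2,000 cells/well. Compound exposure 24hr at 37C. Read-out: CellTiter-Fluor fluorescence.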

[5] = qHTS assay to identify small molecule antagonists of the sonic hedgehog signaling (Shh) pathway - cell viability counter screen (AID 1259367); note: nearly all actives have a fitted effect of over 55% in size; note: potency is the fitted concentration of half-maximal effect
Method in brief: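 Tox21 library chemicals were tested on a Gli1-Luc NIH/3T3 clone (2,000 cells/well) stimulated by conditioned medium; viability was quantified as fluorescence from CellTiter-Fluor reagent added at 23 hr.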

[6] = qHTS assay to identify small molecule agonists of the sonic hedgehog signaling (Shh) pathway (AID 1259368; calls by dose curve; note: nearly all actives have a fitted effect of over 15% in size; note: potency is the fitted concentration of half-maximal effect)
Method in brief: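 Stable NIH/3T3 Gli1-Luc reporter clone; 24 hr cpd exposure after a 4 hr settling period; luminescence endpoint.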

[7] = target: Estrogen receptor (Homo sapiens) (UniProt P03372); assay: qHTS assay to identify small molecule antagonists of the estrogen receptor alpha (ER-alpha) signaling pathway using the BG1 cell line in the presence of 0.1 nM 17-beta-estradiol (AID 1259244); note: nearly all actives have a fitted effect of over 50% in size; note: potency is the fitted concentration of half-maximal effect
Method in brief: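 Seeding of stripped-serum-adapted VM7Luc4E2 cells, 24 h attachment, compound transfer, then 0.1 nM final 17beta-estradiol; after 22 h incubation, ONE-Glo reagent and luminescence reading.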

[8] = qHTS assay to identify small molecule antagonists of the sonic hedgehog signaling (Shh) pathway (AID 1259369; calls by dose curve; note: nearly all actives have a fitted effect of over 45% in size; note: potency is the fitted concentration of half-maximal effect)
Method in brief: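 Gli1 transcriptional reporter (firefly Luc) in NIH/3T3 background, conditioned-medium activated. 24hr exposure, luminescence endpoint.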

[9] = qHTS assay to identify small molecule HDAC inhibitors (AID 1259364); note: potency is the fitted concentration of half-maximal effect;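 note: wild-type HCT-116 cells with endogenous class I/II HDAC activity; nearly all actives have a fitted effect of over 45% in size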
Method in brief: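 After a 2 hr compound incubation (37C, 5% CO2), HCT-116 cells seeded at 1,500/well the day before received HDAC-Glo reagent; signal read as luminescence after 30 min at room temperature.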

Chain of Estrogen receptor (Homo sapiens) (P03372 whole entry, looked up): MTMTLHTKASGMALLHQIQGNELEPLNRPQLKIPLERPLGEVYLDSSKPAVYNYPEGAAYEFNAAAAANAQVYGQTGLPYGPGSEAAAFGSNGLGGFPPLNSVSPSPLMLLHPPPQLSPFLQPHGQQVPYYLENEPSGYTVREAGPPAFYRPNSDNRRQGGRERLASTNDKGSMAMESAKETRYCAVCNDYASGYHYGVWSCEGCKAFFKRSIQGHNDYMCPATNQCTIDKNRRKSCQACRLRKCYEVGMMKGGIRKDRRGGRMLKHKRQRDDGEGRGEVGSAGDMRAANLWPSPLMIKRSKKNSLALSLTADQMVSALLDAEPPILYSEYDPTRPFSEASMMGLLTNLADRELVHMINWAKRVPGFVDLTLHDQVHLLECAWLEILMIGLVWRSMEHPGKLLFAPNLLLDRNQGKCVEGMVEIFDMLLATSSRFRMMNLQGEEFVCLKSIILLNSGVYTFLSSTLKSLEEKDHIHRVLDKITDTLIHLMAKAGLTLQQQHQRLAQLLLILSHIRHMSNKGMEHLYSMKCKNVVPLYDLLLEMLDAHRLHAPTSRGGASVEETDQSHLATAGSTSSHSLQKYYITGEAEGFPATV

In the case of `Cc1ccc(N)cc1O`, the Potency [1] is reported as “inactive”, the Potency [2] is reported as “inactive” and the Potency [3] is reported as “inactive”. The Potency [4] was “inactive”, the Potency [5] was “inactive” and the Potency [6] was “inactive”.
For `CCc1ccc(C)nc1`, the Potency [1] was “inactive”, the Potency [7] was “inactive” and the Potency [3] was “inactive”. For the same molecule, the Potency [4] was “inactive”, the Potency [5] was “inactive” and the Potency [6] was “inactive”. The Potency [8] was “inactive”.
With `CC1(C)COCN1` the Potency [1] was “inactive”, the Potency [9] was “inactive” and the Potency [3] was “inactive”. For the same molecule, the Potency [4] was “inactive”, the Potency [5] was “inactive” and the Potency [6] was “inactive”.
In the case of `CC(C)(C)c1cc(/C=C2\SC(=N)NC2=O)cc(C(C)(C)C)c1O`, the Potency [1] is reported as “inactive”, the Potency [9] is reported as “inactive” and the Potency [3] is reported as “inactive”. The Potency [4] was “inactive”, the Potency [5] was “inactive” and the Potency [6] was “inactive”.
With `CN1[C@@H]2CC[C@H]1CC(OC(=O)C(CO)c1ccccc1)C2` (stereo partly drawn) the Potency [1] was “inactive”, the Potency [2] was “inactive” and the Potency [9] was “inactive”. For the same molecule, the Potency [3] was “inactive”, the Potency [4] was “inactive” and the Potency [5] was “inactive”.
For `CCCCCCCC/C=C/CCCOC(C)=O`, the Potency [1] was “inactive”, the Potency [7] was “inactive” and the Potency [3] was “inactive”. The Potency [4] was “inactive”, the Potency [5] was “inactive” and the Potency [6] was “inactive”. The Potency [8] was 48.6 µM (active).
For `O=C1c2c(O)ccc(O)c2C(=O)c2c(NCCNCCO)ccc(NCCNCCO)c21`, the Potency [1] was 21.1 µM (active), the Potency [2] was “inactive” and the Potency [9] was “inactive”. The Potency [3] was “inactive”, the Potency [4] was 21.1 µM (active) and the Potency [5] was 23.7 µM (active). The Potency [6] was “inactive” and the Potency [8] was 0.0473 µM (active).
With `Brc1ccccc1-c1ccccc1` the Potency [1] was “inactive”, the Potency [2] was “inactive” and the Potency [3] was “inactive”. For the same molecule, the Potency [4] was “inactive”, the Potency [5] was “inactive” and the Potency [6] was “inactive”. For the same molecule, the Potency [8] was “inactive”.
With `C[Si](C)(C)Cl` the Potency [1] was “inactive”, the Potency [7] was “inactive” and the Potency [3] was “inactive”. The Potency [4] was “inactive”, the Potency [5] was “inactive” and the Potency [6] was “inactive”. The Potency [8] was “inactive”.
For `O=C1c2c(O)ccc([N+](=O)[O-])c2C(=O)c2c([N+](=O)[O-])ccc(O)c21`, the Potency [1] was 27.1 µM (active), the Potency [7] was 27.1 µM (active) and the Potency [3] was 21.5 µM (active). The Potency [4] was 17.1 µM (active), the Potency [5] was 10.8 µM (active) and the Potency [6] was “inactive”. The Potency [8] was 1.52 µM (active).
In the case of `O=C1Nc2ccc(Cl)cc2[C@@](C#CC2CC2)(C(F)(F)F)O1`, the Potency [1] is reported as “inactive”, the Potency [9] is reported as “inactive” and the Potency [3] is reported as “inactive”. For the same molecule, the Potency [4] was “inactive”, the Potency [5] was “inactive” and the Potency [6] was “inactive”.
With `Cc1occc1SSc1ccoc1C` the Potency [1] was “inactive”, the Potency [9] was “inactive” and the Potency [3] was “inactive”. For the same molecule, the Potency [4] was “inactive”, the Potency [5] was “inactive” and the Potency [6] was “inactive”.
With `CC=O` the Potency [1] was 32 µM (active), the Potency [7] was 0.403 µM (active) and the Potency [3] was “inactive”. The Potency [4] was 28.6 µM (active), the Potency [5] was 28.6 µM (active) and the Potency [6] was “inactive”. For the same molecule, the Potency [8] was 0.0161 µM (active).
With `O=C(O)CC(=O)O` the Potency [1] was “inactive”, the Potency [9] was “inactive” and the Potency [3] was “inactive”. The Potency [4] was “inactive”, the Potency [5] was “inactive” and the Potency [6] was “inactive”.
With `C=CC(=O)OCCC#N` the Potency [1] was “inactive”, the Potency [9] was “inactive” and the Potency [3] was “inactive”. The Potency [4] was “inactive”, the Potency [5] was “inactive” and the Potency [6] was “inactive”. For the same molecule, the Potency [8] was “inactive”.
For `NCCCC(O)(P(=O)(O)O)P(=O)(O)O`, the Potency [1] was “inactive”, the Potency [2] was “inactive” and the Potency [9] was “inactive”. For the same molecule, the Potency [3] was “inactive”, the Potency [4] was “inactive” and the Potency [5] was “inactive”. The Potency [6] was “inactive” and the Potency [8] was “inactive”.
For `CC(C)OC(=O)c1cc(C(=O)OC(C)C)cc([N+](=O)[O-])c1`, the Potency [1] was “inactive”, the Potency [2] was “inactive” and the Potency [3] was “inactive”. The Potency [5] was “inactive” and the Potency [6] was “inactive”.
For `CC(O)C#CC(C)O` (stereo not drawn), the Potency [1] was “inactive”, the Potency [7] was “inactive” and the Potency [4] was 53.9 µM (active). For the same molecule, the Potency [5] was 60.5 µM (active), the Potency [6] was “inactive” and the Potency [8] was 24.1 µM (active).
In the case of `Oc1c(Br)cc(Br)c2cccnc12`, the Potency [1] is reported as “inactive”, the Potency [2] is reported as “inactive” and the Potency [9] is reported as “inactive”. For the same molecule, the Potency [3] was “inactive”, the Potency [4] was 7.5 µM (active) and the Potency [6] was “inactive”. For the same molecule, the Potency [8] was 2.37 µM (active).
For `O=C(Oc1ccccc1)c1cccc(C(=O)Oc2ccccc2)c1`, the Potency [1] was “inactive”, the Potency [9] was 0.0885 µM (active) and the Potency [3] was “inactive”. The Potency [4] was “inactive”, the Potency [5] was “inactive” and the Potency [6] was 2.29 µM (active). For the same molecule, the Potency [8] was “inactive”.
With `CCN(CC)c1cccc(C)c1` the Potency [1] was “inactive”, the Potency [7] was “inactive” and the Potency [3] was “inactive”. The Potency [4] was “inactive”, the Potency [5] was “inactive” and the Potency [6] was “inactive”. The Potency [8] was “inactive”.
For `Clc1ccccc1CN1CCc2sccc2C1`, the Potency [1] was “inactive”, the Potency [2] was “inactive” and the Potency [9] was “inactive”. For the same molecule, the Potency [3] was “inactive”, the Potency [4] was “inactive” and the Potency [5] was “inactive”. The Potency [6] was “inactive” and the Potency [8] was “inactive”.
In the case of `C[Si](C)O[Si](C)C`, the Potency [1] is reported as “inactive”, the Potency [7] is reported as “inactive” and the Potency [3] is reported as “inactive”. For the same molecule, the Potency [4] was “inactive”, the Potency [5] was “inactive” and the Potency [6] was “inactive”. For the same molecule, the Potency [8] was “inactive”.
In the case of `O=S(=O)(O)CCCN1CCOCC1`, the Potency [1] is reported as “inactive”, the Potency [7] is reported as “inactive” and the Potency [3] is reported as “inactive”. The Potency [4] was “inactive”, the Potency [5] was “inactive” and the Potency [6] was “inactive”. For the same molecule, the Potency [8] was “inactive”.
With `CC(C)c1ccccc1N` the Potency [1] was “inactive”, the Potency [7] was “inactive” and the Potency [3] was “inactive”. For the same molecule, the Potency [4] was “inactive”, the Potency [5] was “inactive” and the Potency [6] was “inactive”. For the same molecule, the Potency [8] was “inactive”.
In the case of `CC(=O)Nc1ccc(O)cc1`, the Potency [1] is reported as “inactive”, the Potency [2] is reported as “inactive” and the Potency [3] is reported as “inactive”. The Potency [4] was “inactive”, the Potency [5] was “inactive” and the Potency [6] was “inactive”. For the same molecule, the Potency [8] was “inactive”.
With `O=C1NC2CCCCN2C12CCN(CCCN1c3ccccc3CCc3ccc(Cl)cc31)CC2` (stereo not drawn) the Potency [1] was 26.6 µM (active), the Potency [9] was “inactive” and the Potency [3] was “inactive”. For the same molecule, the Potency [4] was 26.6 µM (active), the Potency [5] was 29.8 µM (active) and the Potency [6] was “inactive”. For the same molecule, the Potency [8] was 21.1 µM (active).
For `CC1CCCNC1` (stereo not drawn), the Potency [1] was “inactive”, the Potency [9] was “inactive” and the Potency [3] was “inactive”. The Potency [5] was 42.4 µM (active), the Potency [6] was “inactive” and the Potency [8] was 26.7 µM (active).

Reference: PubChem BioAssay (Tox21)
